{
  "source": "PubChem BioAssay (EPA / NIEHS)",
  "note": "Calls of active or inactive are those of the source. How the source made its calls: active means hit-call score of the fitted dose curve at least 0.9, where 1 is the maximum; inactive means score below 0.9.",
  "data": [
    {"read-out": "DNA damage-inducible transcript 3 (DDIT3), DDIT3 (gene 1649)", "experiment": "LTEA_HepaRG_DDIT3: Life Technologies and Expression Analysis (LTEA) Assay for DNA damage-inducible transcript 3 (DDIT3) using HepaRG (AID 2283488)", "conditions": "mRNA level, 48 h; actives raise or lower the signal", "procedure": "LTEA_HepaRG is a cell based, multiplexed-readout assay that uses HepaRG, a human liver cell line, with measurements taken at 48 hours after chemical dosing on a 96-well plate.LTEA_HepaRG_DDIT3 is one of 102 assay component(s) measured in the LTEA HepaRG cell culture assay. It is a marker of Oxidative Stress.Data from the assay component LTEA_HepaRG_DDIT3 was analyzed into 1 endpoint. This assay endpoint, LTEA_HepaRG_DDIT3, was analyzed with bidirectional fitting relative to DMSO as the negative control and baseline of activity. Using a type of inducible reporter, measures of mRNA induction for gain or loss-of-signal activity can be used to understand regulation of transcription factor activity. To generalize the intended target to other relatable targets, this assay endpoint is annotated to the dna binding intended target family, where the subfamily is basic leucine zipper.\nA total of 1060 chemcials from the ToxCast library were tested in eight-point concentration-response experiments. Cell culture and cytotoxicity assays were conducted at Thermo Fisher Scientific's Custom Services facility (Madison, WI). A single lot of human HepaRG cells (Thermo Fisher Scientific, Frederick, MD) was used for the cell culture experiments. 96-well format collagen type I coated plates of human HepaRG cells were prepared using established methods. Briefly, cryopreserved HepaRG cells were thawed, plated at a density of approximately 100,000 cells/well in HepaRG Thaw, Plate, and General Purpose media (HPRG770, Thermo Fisher Scientific), and incubated for 48 hours. 0.5% DMSO was selected as vehicle control to balance the requisite need of DMSO in HepaRG cultures to maintain differentiation (for example, baseline metabolism, proportions of hepatocytes vs. cholangiocytes), while enabling further hepatic receptor pathway activation (for example, PXR and CAR) in response to chemical exposure. 48 hours after plating, the culture medium was replaced with HepaRG Serum-Free Incudtion Media. Cells were exposed to each test chemical in duplicate and maintained in CO2 incubators for another 48 hours. Chemical plates were thawed to room temperature and 200x concentrations of treatment groups were prepared. 8-point conentration-reponse curves were made with the highest exposure at 100 uM, followed by half-log dilutions, all in 0.5% DMSO. Each test plate contained variouse controls, induction positive controls (1mM phenobarbital), cytotoxicity positive controls ([…] aflatoxin B1), vehicle controls (0.5% DMSO), and total lysis controls (0.5% DMSO). Cell morphology images were taken using an Essen IncuCyte FLR automated microscope, with six 96-well plates imaged in about 24 minutes. Images were captured and exported and JPEG files. Spent culture media was transfered to black-well plates for the LDH assay, and remaining media was sorted at -80 C for later use. Cells were treated with RLT buffer and frozen until shipped for gene expression analysis. Total RNA was isolated from the cell suspension in 75 uL of Buffer RLT (Qiagen, Germantown, MD 20874) by Quintiles/Expression Analysis (Durham, NC) using a custom isolation procedure. Total RNA from each plate well was transferred to a preamplification plate. Fluidigm's 96.96 Dynamic ArrayTM (Fluidigm, Amsterdam, the Netherlands) technology was used for gene expression analyses by quantitative reverse transcription polymerase chain reaction (qRT-PCR, performed by Quintiles/Expression Analysis, Durham, NC)89. Standard TaqManTM Assays (Applied Biosystems/ThermoFisher Scientific, Foster City, CA) were used to assess the expression of 93 genes selected based on their selectivity and sensitivity to important hepatic receptors known to be modulated by environmental chemicals; importance in human hepatocyte functionality; and hepatotoxicity. […]", "values": [
      {"compound": "O=C(O)C1(c2ccc3c(c2)OC[C@H](Cc2ccc(-c4ccccc4)cc2)[C@H]3O)CCCC1", "AC50": "50 µM (active)"},
      {"compound": "N#Cc1cccnc1", "outcome": "inactive"},
      {"compound": "COc1ccccc1N", "outcome": "inactive"},
      {"compound": "Oc1cc(Cl)c(Cl)cc1Cl", "outcome": "inactive"},
      {"compound": "OCCN(CCO)CCO", "outcome": "inactive"},
      {"compound": "Clc1cccc(Cl)c1Cl", "outcome": "inactive"},
      {"compound": "CN(C)C(=S)S", "outcome": "inactive"},
      {"compound": "Oc1c(Cl)cc(Cl)cc1Cl", "outcome": "inactive"},
      {"compound": "Cc1cc(C)cc(C)c1", "outcome": "inactive"},
      {"compound": "CC(C)(C)c1ccccc1O", "outcome": "inactive"},
      {"compound": "Clc1cccc(Cl)c1", "outcome": "inactive"},
      {"compound": "O=C(N[C@H]1CN2CCC1CC2)c1ccc2c(c1)OCCO2", "outcome": "inactive"},
      {"compound": "CC(C)O.CC(C)O.OCCN(CCO)CCO.OCCN(CCO)CCO.[Ti]", "outcome": "inactive"},
      {"compound": "CCCCCCCCCCCCc1cccc(S(=O)(=O)O)c1", "AC50": "45 µM (active)"}
    ]}
  ]
}
